Assay results taken from PubChem BioAssay (NCI).
Compounds without any hit were thinned out: in the full panel of roughly 79,000, 15% have a hit. Values without a mark were called inactive. Calls of active or inactive are those of the source. Cut-off read from the data, not from the text of the source: active = growth inhibition above about 70%; inactive = the rest.

Assay: NCI Yeast Anticancer Drug Screen. Data for the mlh1 strain (AID 171);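 note: 0% = growth of vehicle-treated control cultures of the same strain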
Details: S. cerevisiae mlh1 strain growth inhibition, hits give high values
Experimental: Growth inhibition of yeast strains with defined genetic alterations is measured as a screen for potential anti-cancer activity. Selected strains with alterations in DNA damage repair or cell cycle control were exposed to compounds and growth inhibition was measured relative to vehicle treated controls. The strain used in this assay is mlh1

Compound	growth inhibition (at 1.2 µM) [%]	growth inhibition (at 3.7 µM) [%]	growth inhibition (at 11.0 µM)	growth inhibition (at 33.0 µM)	growth inhibition (at 100.0 µM)
Cc1c2ccncc2c(C)c2c1oc1ccccc12	1	16	8%	87% (active)	98% (active)
O=S(=O)(Oc1c(Cl)cc(Cl)cc1Cl)c1ccccc1	-1	-2	-10%	13%	28%
c1ccc(C2=NNC3c4ccccc4-c4ccccc4N3C2)cc1 (stereo not given)	-1	9	2%	19%	58%
O=C(Cc1ccccc1F)NC1=C(Cl)C(=O)c2ccccc2C1=O	-2	11	8%	3%	14%
COc1ccc2c(C)cc(N/N=C/c3sccc3C)nc2c1	-27	-5	-7%	60%	56%
Cc1ccc(Cl)c2c(=O)c3ccccc3[nH]c12	0	-1	0%	0%	12%
O=c1c(Br)cc2c(-c3ccccc3)c3cc(Br)c(O)c(Br)c3oc-2c1Br	0	-29	12%	18%	25%
Cc1ccc(C(C)C)c(C(=C2C=CC(=[N+](C)C)C=C2)c2c(C(C)C)ccc(C)c2O)c1O	0	8	97% (active)	96% (active)	84% (active)
